Results published in PubChem BioAssay (NCATS).
Results filed as inconclusive are left out. Activity calls are given as the source filed them. Calls come from the whole dose curve; as a rule, active = well fitted curve in the direction sought with a large enough effect; inconclusive = small, poorly fitted or top-dose-only effect, or another doubt; inactive = no such curve, though single readings can be large; an effect the other way counts as inactive or inconclusive.

Legend:
[1] = BET inhibitor-based combinations targeting novel dependencies in MECOM-rearranged (r) AML: OCI-AML3 cell line (AID 2202232); conditions: Potency: OCI-AML3 viability; note: nearly all actives have a fitted effect of over 35% in size
How it was run: (§1)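 Luminescent ATP readout (CellTiter-Glo) after 48 hr drug exposure gives viability. Curves span 11 concentrations and are normalized to DMSO and empty wells. Activity is reported as area under the curve and its Z-transform within each cell line.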

[2] = BET inhibitor-based combinations targeting novel dependencies in MECOM-rearranged (r) AML: MV-4-11 cell line (AID 2202233); note: nearly all actives have a fitted effect of over 45% in size
How it was run: (§2)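 Luminescent ATP readout (CellTiter-Glo, 15 min at room temperature) after 48 hr drug exposure gave viability. Dose-response curves, normalized to DMSO and empty-well controls, were summarized as area under the curve and its mean-centred Z-score.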

[3] = BET inhibitor-based combinations targeting novel dependencies in MECOM-rearranged (r) AML: HNT-34 cell line (AID 2202234); note: nearly all actives have a fitted effect of over 35% in size
How it was run: as §2

[4] = BET inhibitor-based combinations targeting novel dependencies in MECOM-rearranged (r) AML: UCSD-AML1 cell line (AID 2202235); note: nearly all actives have a fitted effect of over 40% in size
How it was run: as §2

[5] = BET inhibitor-based combinations targeting novel dependencies in MECOM-rearranged (r) AML: AML-191 cell line (AID 2202236; note: nearly all actives have a fitted effect of over 35% in size)
How it was run: as §1

[6] = BET inhibitor-based combinations targeting novel dependencies in MECOM-rearranged (r) AML: AML-194 cell line (AID 2202237; note: nearly all actives have a fitted effect of over 40% in size)
How it was run: as §1
Potency is the fitted concentration of half-maximal effect.

Compound | Potency [1] | Potency [2] | Potency [3] | Potency [4] | Potency [5] | Potency [6]
CC(C)OC(=O)[C@H](C)N[P@](=O)(OC[C@H]1O[C@@H](n2ccc(=O)[nH]c2=O)[C@](C)(F)[C@@H]1O)Oc1ccccc1 | inactive | inactive | inactive | inactive | inactive | inactive
Cc1ccc(-c2nn(C(C)(C)CNC(=O)c3ccncc3)c3ncnc(N)c23)cc1 | 16.6 µM (active) | 11.8 µM (active) | 8.33 µM (active) | 7.42 µM (active) | 7.42 µM (active) | 7.42 µM (active)
COc1cc(=C2C=c3ccccc3=N2)[nH]/c1=C/c1[nH]c(C)cc1C | 2.63 µM (active) | 2.35 µM (active) | 3.72 µM (active) | 3.32 µM (active) | 2.35 µM (active) | 5.9 µM (active)
CCNC(=O)Nc1ccc(-c2nc3c(c(N4CCOC[C@@H]4C)n2)CCN(C2COC2)C3)cc1 | 1.48 µM (active) | 1.32 µM (active) | 1.05 µM (active) | – | – | –
Cc1c(-c2c(-c3ccc(F)o3)sc3ncnc(O[C@@H](Cc4ccccc4OCc4ccnn4CC(F)(F)F)C(=O)O)c23)ccc(OCCN2CCN(C)CC2)c1Cl | 0.296 µM (active) | 0.0235 µM (active) | 0.332 µM (active) | 1.32 µM (active) | 5.25 µM (active) | 4.68 µM (active)
CC[C@H](CC[C@@H](C)[C@H]1CC[C@H]2[C@@H]3CC=C4C[C@@H](O)CC[C@]4(C)[C@H]3CC[C@]12C)C(C)C | inactive | inactive | inactive | – | inactive | inactive
COc1ccc(-c2oc3ncnc(N)c3c2-c2ccc(NC(=O)Nc3cc(C(F)(F)F)ccc3F)cc2)cc1 | 10.5 µM (active) | 0.372 µM (active) | 7.42 µM (active) | – | 8.33 µM (active) | 7.42 µM (active)
O=C(O)c1cccnc1 | inactive | inactive | inactive | – | inactive | inactive
COc1cc(C(C)C)c2c(c1)S(=O)(=O)N(COc1cc(=O)n3cccc(OCCN4CCCCC4)c3n1)C2=O | 23.5 µM (active) | 23.5 µM (active) | – | 26.3 µM (active) | 29.5 µM (active) | 23.5 µM (active)
C=CC(=O)N1CCC(C2CCNc3c(C(N)=O)c(-c4ccc(Oc5ccccc5)cc4)nn32)CC1 (stereo not given) | 13.2 µM (active) | 10.5 µM (active) | – | inactive | – | –
CC(=O)O[C@@]12CO[C@@H]1C[C@H](O)[C@@]1(C)C(=O)[C@H](O)C3=C(C)[C@@H](OC(=O)[C@H](O)[C@@H](NC(=O)OC(C)(C)C)c4ccccc4)C[C@@](O)([C@@H](OC(=O)c4ccccc4)[C@H]21)C3(C)C | 0.0033 µM (active) | 0.0042 µM (active) | 0.0037 µM (active) | – | 0.0132 µM (active) | 0.0148 µM (active)
COc1cc(C(N)=O)ccc1NC(=O)[C@@H]1N[C@@H](CC(C)(C)C)[C@@]2(C(=O)Nc3cc(Cl)ccc32)[C@H]1c1cccc(Cl)c1F | 0.934 µM (active) | 0.0934 µM (active) | 0.148 µM (active) | – | 0.468 µM (active) | 0.59 µM (active)
CCc1ccc(N(CC(C)C)S(=O)(=O)c2ccc(OCC3CCOCC3)c(CO)c2)cc1 | 14.8 µM (active) | 18.6 µM (active) | – | inactive | – | –
CCC(=O)N1CCOc2c(cc(-c3cc(OC)cc(OC)c3)cc2C(=O)N[C@H]2CCCN(C)C2)C1 | 16.6 µM (active) | 10.5 µM (active) | – | 20.9 µM (active) | 14.8 µM (active) | 18.6 µM (active)
CCC(C)CNCC(=O)N1CCc2sccc2C1c1cccc(C)n1 (stereo not given) | inactive | inactive | – | inactive | inactive | inactive
Nc1nc(-c2nn(Cc3ccccc3F)c3ncccc23)ncc1C1CC1 | 5.9 µM (active) | 1.18 µM (active) | – | 14.8 µM (active) | – | –
CC(C)n1cc(-c2ccc3c(c2)N(C)CC3)c2c(NS(=O)(=O)c3ccn(C)n3)ccnc21 | inactive | inactive | – | inactive | inactive | inactive
Cc1c(-c2cnccn2)ssc1=S | 2.95 µM (active) | 3.72 µM (active) | – | inactive | inactive | –
CCOC(=O)N[C@@H]1CC[C@@H]2[C@@H](C1)C[C@H]1C(=O)O[C@H](C)[C@H]1[C@H]2/C=C/c1ccc(-c2cccc(F)c2)cn1 | 14.8 µM (active) | 26.3 µM (active) | – | inactive | inactive | –
COc1ccc2c(c1OC)C(=O)OC2[C@H]1c2c(cc3c(c2OC)OCO3)CCN1C (stereo not given in full) | 20.9 µM (active) | 18.6 µM (active) | – | inactive | 13.2 µM (active) | 20.9 µM (active)
CO[C@H]1C(=O)[C@]2(C)[C@@H](OC)C[C@H]3OC[C@@]3(OC(C)=O)[C@H]2[C@H](OC(=O)c2ccccc2)[C@]2(O)C[C@H](OC(=O)[C@H](O)[C@@H](NC(=O)OC(C)(C)C)c3ccccc3)C(C)=C1C2(C)C | 0.0026 µM (active) | 0.0023 µM (active) | – | 0.0023 µM (active) | 0.0037 µM (active) | 0.0042 µM (active)
CC(C)(O)C1CCC(Nc2ccc3ncc(-c4cccc(C(F)(F)F)c4)n3n2)CC1 (stereo not given) | 11.8 µM (active) | 3.32 µM (active) | – | 6.61 µM (active) | 5.9 µM (active) | –
COc1cccc(-c2c(C)n(Cc3c(F)cccc3C(F)(F)F)c(=O)n(C[C@H](NCCCC(=O)O)c3ccccc3)c2=O)c1F | 7.42 µM (active) | inactive | – | inactive | – | inactive

Compound | Potency [1] | Potency [2] | Potency [3] | Potency [4] | Potency [5] | Potency [6]
Nc1ncccc1-c1nc2ccc(-c3ccccc3)nc2n1-c1ccc(C2(N)CCC2)cc1 | 18.6 µM (active) | 11.8 µM (active) | 16.6 µM (active) | – | 18.6 µM (active) | 29.5 µM (active)
Cn1cc(-c2ccc(-c3cncc(Cl)c3N3CCC4(CCNC4=O)CC3)cc2)cn1 | 16.6 µM (active) | 14.8 µM (active) | – | inactive | – | –
CCN(CC)C(=S)SSC(=S)N(CC)CC | 0.332 µM (active) | 0.263 µM (active) | 0.332 µM (active) | – | 0.296 µM (active) | 0.296 µM (active)
NC(=O)C1=C(O)[C@@]2(O)C(=O)C3=C(O)c4c(O)cccc4C[C@H]3C[C@H]2CC1=O | 3.72 µM (active) | 9.34 µM (active) | 8.33 µM (active) | – | 7.42 µM (active) | 10.5 µM (active)
Nc1ncc(C(=O)NC2CN(C(=O)C3CC3)C2)c2ccc(-c3cccc(F)c3)nc12 | 7.42 µM (active) | 10.5 µM (active) | – | 23.5 µM (active) | – | inactive
Cc1c(NC(=O)c2cc(C(N)=O)nc3cc(F)ccc23)c(C(F)(F)F)nn1Cc1ccc(C(C)(C)C)cc1 | 23.5 µM (active) | inactive | – | inactive | 16.6 µM (active) | –
C[C@H]1C[C@@H](n2c(Nc3ccc(OC(F)(F)F)cc3)nc3cc(CCC(=O)O)ccc32)CC(C)(C)C1 | 20.9 µM (active) | 20.9 µM (active) | – | – | 26.3 µM (active) | –
CN1CCN(C(=O)c2ccc(-c3ccc4c(C=O)c(O)ccc4c3)s2)CC1 | 26.3 µM (active) | – | 16.6 µM (active) | – | – | –
Cc1ccc(-n2nc(C(C)(C)C)cc2NC(=O)NCc2cc(F)ccc2Oc2ccc3c(cnn3CCO)c2)cc1 | 14.8 µM (active) | 18.6 µM (active) | 0.296 µM (active) | – | 18.6 µM (active) | 16.6 µM (active)
C=C1C(=O)O[C@H]2C[C@H](C)C(/C=C/C(C)=O)=CC[C@H]12 | 1.18 µM (active) | 1.86 µM (active) | – | 2.09 µM (active) | 2.35 µM (active) | –
O=C(O)C[C@H]1CCc2c1[nH]c1ccc(OCc3ccc(C4CCCC4)c(C(F)(F)F)c3)cc21 | 13.2 µM (active) | 5.9 µM (active) | – | inactive | – | –
COc1cc(N2CCN(C)CC2)ccc1Nc1ncc2c(n1)N(C)c1ccccc1C(=O)N2 | 18.6 µM (active) | 18.6 µM (active) | 26.3 µM (active) | – | 26.3 µM (active) | –
COC(=O)Nc1nc2ccc(S(=O)c3ccccc3)cc2[nH]1 (stereo not given) | 26.3 µM (active) | 16.6 µM (active) | – | 7.42 µM (active) | – | 7.42 µM (active)
COc1cc(C(=O)NC(N)=Nc2ccc(C)c(NC(=O)c3ccc(-c4ccccc4)cc3)c2)cc(OC)c1OC | 18.6 µM (active) | 18.6 µM (active) | 18.6 µM (active) | – | 18.6 µM (active) | 23.5 µM (active)
C=CCN(/C=C1\C(=O)O[C@@H](COC)[C@]2(C)C1=C(O)C(=O)C1=C2[C@@H](OC(C)=O)C[C@]2(C)C(=O)CC[C@H]12)CC=C | inactive | 20.9 µM (active) | 20.9 µM (active) | – | 20.9 µM (active) | 18.6 µM (active)
C=C[C@@H]1CN2CCC1C[C@H]2[C@H](O)c1ccnc2ccc(OC)cc12 (stereo not given in full) | 20.9 µM (active) | 16.6 µM (active) | – | – | inactive | inactive
CN(C)CCOc1ccc(-c2nc(-c3ccc4c(c3)CC/C4=N\O)c(-c3ccncc3)[nH]2)cc1 | 5.9 µM (active) | 16.6 µM (active) | 14.8 µM (active) | – | 16.6 µM (active) | 20.9 µM (active)
CCN(C(=O)c1c(O)c2c(Cl)cccc2n(C)c1=O)c1ccccc1 | 13.2 µM (active) | 14.8 µM (active) | – | – | 9.34 µM (active) | –
C[C@]12CCCN1CC1=NNC(=O)c3cc(F)cc4[nH]c2c1c34 | 20.9 µM (active) | 2.63 µM (active) | 5.9 µM (active) | – | 18.6 µM (active) | –
Nc1ncnc(Nc2ccc(OCc3ccccc3)c(Cl)c2)c1/C=N/OCCN1CCOCC1 | inactive | – | 23.5 µM (active) | – | – | –
Cc1cc(O[C@@H](CCC(F)(F)F)c2ccc(C(=O)NCCC(=O)O)cc2)cc(C)c1-c1ccc(C(C)(C)C)cc1 | 20.9 µM (active) | 18.6 µM (active) | 20.9 µM (active) | – | 16.6 µM (active) | 26.3 µM (active)
O=C(O)CNC(=O)c1ncc(-c2cccc(Cl)c2)cc1O | 6.61 µM (active) | inactive | – | inactive | – | inactive
